# Measured values reported in PubChem BioAssay (NCATS).
# Records with an inconclusive call do not appear. Unmarked numbers belong to inactive results. The source made the active and inactive calls. Calls follow the shape of the dose curve; as a rule, active = well fitted inhibition curve with a large enough effect; inconclusive = small, poorly fitted or top-dose-only effect; inactive = flat fitted curve, though single readings scatter.
# Test system: CP252
# Experiment: qHTS profiling for inhibitors of Plasmodium falciparum proliferation (AID 504749);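 also: 0% = DMSO vehicle and full inhibition = artemisinin control; nearly all actives have a fitted effect of over 60% in size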
# Conditions: P. falciparum in erythrocytes, SYBR Green DNA, 72 h; series mostly up to 12.8 µM; activity, negative = inhibition: at the top concentration
# Method in brief: (§1)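 Quantitative HTS: compounds pinned into medium, infected erythrocytes added (0.3% parasitemia, 2.5% hematocrit), 72 h culture at 37 C under 5% CO2. Saponin/Triton lysis with SYBR Green I, overnight RT, then fluorescence read.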
Compound,Potency,"activity, negative = inhibition"
C[N+]1([O-])[C@@H]2CC(OC(=O)[C@@H](CO)c3ccccc3)C[C@@H]1[C@H]1O[C@H]12 (stereo partly specified),inactive,–
ClC1=C(Cl)C2(Cl)C3C4CC(C5OC45)C3C1(Cl)C2(Cl)Cl (stereo unspecified),–,-18.2% [at 28.7 µM]
CCNC[C@H](O)c1cccc(O)c1,–,-0.0379%

# Test system: CP256
# Experiment: as above
# Conditions: P. falciparum in erythrocytes, SYBR Green DNA, 72 h; series mostly up to 28.7 µM; activity, negative = inhibition: at the top concentration
# Method in brief: as §1
Compound,Potency,"activity, negative = inhibition"
C[N+]1([O-])[C@@H]2CC(OC(=O)[C@@H](CO)c3ccccc3)C[C@@H]1[C@H]1O[C@H]12 (stereo partly specified),inactive,–
ClC1=C(Cl)C2(Cl)C3C4CC(C5OC45)C3C1(Cl)C2(Cl)Cl (stereo unspecified),–,-26.5%
CCNC[C@H](O)c1cccc(O)c1,–,-0.804% [at 12.8 µM]

# Test system: CP266
# Experiment: as above
# Conditions: P. falciparum in erythrocytes, SYBR Green DNA, 72 h; series mostly up to 12.8 µM; activity, negative = inhibition: at the top concentration
# Method in brief: as §1
row,Compound,"activity, negative = inhibition"
1,C[N+]1([O-])[C@@H]2CC(OC(=O)[C@@H](CO)c3ccccc3)C[C@@H]1[C@H]1O[C@H]12 (stereo partly specified),-10.8% [at 28.7 µM]
2,ClC1=C(Cl)C2(Cl)C3C4CC(C5OC45)C3C1(Cl)C2(Cl)Cl (stereo unspecified),-11.8% [at 28.7 µM]
3,CCNC[C@H](O)c1cccc(O)c1,21.7%

# Test system: CP269
# Experiment: as above
# Conditions: P. falciparum in erythrocytes, SYBR Green DNA, 72 h; series mostly up to 28.7 µM; activity, negative = inhibition: at the top concentration
# Method in brief: as §1
row,Compound,"activity, negative = inhibition"
1,C[N+]1([O-])[C@@H]2CC(OC(=O)[C@@H](CO)c3ccccc3)C[C@@H]1[C@H]1O[C@H]12 (stereo partly specified),-2.79%
2,ClC1=C(Cl)C2(Cl)C3C4CC(C5OC45)C3C1(Cl)C2(Cl)Cl (stereo unspecified),-2.78%
3,CCNC[C@H](O)c1cccc(O)c1,0.0251% [at 12.8 µM]

# Test system: CP305
# Experiment: as above
# Conditions: P. falciparum in erythrocytes, SYBR Green DNA, 72 h; series mostly up to 28.7 µM; activity, negative = inhibition: at the top concentration
# Method in brief: as §1
Compound,Potency,"activity, negative = inhibition"
C[N+]1([O-])[C@@H]2CC(OC(=O)[C@@H](CO)c3ccccc3)C[C@@H]1[C@H]1O[C@H]12 (stereo partly specified),inactive,–
ClC1=C(Cl)C2(Cl)C3C4CC(C5OC45)C3C1(Cl)C2(Cl)Cl (stereo unspecified),–,-20.9%
CCNC[C@H](O)c1cccc(O)c1,–,-1.83% [at 12.8 µM]

# Test system: CP315
# Experiment: as above
# Conditions: P. falciparum in erythrocytes, SYBR Green DNA, 72 h; series mostly up to 28.7 µM; activity, negative = inhibition: at the top concentration
# Method in brief: as §1
row,Compound,"activity, negative = inhibition"
1,C[N+]1([O-])[C@@H]2CC(OC(=O)[C@@H](CO)c3ccccc3)C[C@@H]1[C@H]1O[C@H]12 (stereo partly specified),-0.11%
2,ClC1=C(Cl)C2(Cl)C3C4CC(C5OC45)C3C1(Cl)C2(Cl)Cl (stereo unspecified),4.67%
3,CCNC[C@H](O)c1cccc(O)c1,-2.38% [at 12.8 µM]

# Test system: CP325
# Experiment: as above
# Conditions: P. falciparum in erythrocytes, SYBR Green DNA, 72 h; series mostly up to 28.7 µM; activity, negative = inhibition: at the top concentration
# Method in brief: as §1
row,Compound,"activity, negative = inhibition"
1,C[N+]1([O-])[C@@H]2CC(OC(=O)[C@@H](CO)c3ccccc3)C[C@@H]1[C@H]1O[C@H]12 (stereo partly specified),-4.91%
2,ClC1=C(Cl)C2(Cl)C3C4CC(C5OC45)C3C1(Cl)C2(Cl)Cl (stereo unspecified),-26.5%
3,CCNC[C@H](O)c1cccc(O)c1,-0.651% [at 12.8 µM]

# Test system: CP329
# Experiment: as above
# Conditions: P. falciparum in erythrocytes, SYBR Green DNA, 72 h; series mostly up to 28.7 µM; activity, negative = inhibition: at the top concentration
# Method in brief: as §1
row,Compound,"activity, negative = inhibition"
1,C[N+]1([O-])[C@@H]2CC(OC(=O)[C@@H](CO)c3ccccc3)C[C@@H]1[C@H]1O[C@H]12 (stereo partly specified),3.67%
2,ClC1=C(Cl)C2(Cl)C3C4CC(C5OC45)C3C1(Cl)C2(Cl)Cl (stereo unspecified),-11.3%
3,CCNC[C@H](O)c1cccc(O)c1,6.75% [at 12.8 µM]

# Test system: DFO2036
# Experiment: as above
# Conditions: P. falciparum in erythrocytes, SYBR Green DNA, 72 h; series mostly up to 28.7 µM; activity, negative = inhibition: at the top concentration
# Method in brief: as §1
Compound,Potency,"activity, negative = inhibition"
C[N+]1([O-])[C@@H]2CC(OC(=O)[C@@H](CO)c3ccccc3)C[C@@H]1[C@H]1O[C@H]12 (stereo partly specified),inactive,–
ClC1=C(Cl)C2(Cl)C3C4CC(C5OC45)C3C1(Cl)C2(Cl)Cl (stereo unspecified),–,-5.67%
CCNC[C@H](O)c1cccc(O)c1,–,-2.71% [at 12.8 µM]

# Test system: DIV14
# Experiment: as above
# Conditions: P. falciparum in erythrocytes, SYBR Green DNA, 72 h; series mostly up to 28.7 µM; activity, negative = inhibition: at the top concentration
# Method in brief: as §1
row,Compound,"activity, negative = inhibition"
1,C[N+]1([O-])[C@@H]2CC(OC(=O)[C@@H](CO)c3ccccc3)C[C@@H]1[C@H]1O[C@H]12 (stereo partly specified),-1.63%
2,ClC1=C(Cl)C2(Cl)C3C4CC(C5OC45)C3C1(Cl)C2(Cl)Cl (stereo unspecified),-17.1%
3,CCNC[C@H](O)c1cccc(O)c1,-4.95% [at 12.8 µM]

# Test system: DIV17
# Experiment: as above
# Conditions: P. falciparum in erythrocytes, SYBR Green DNA, 72 h; series mostly up to 28.7 µM; activity, negative = inhibition: at the top concentration
# Method in brief: as §1
row,Compound,"activity, negative = inhibition"
1,C[N+]1([O-])[C@@H]2CC(OC(=O)[C@@H](CO)c3ccccc3)C[C@@H]1[C@H]1O[C@H]12 (stereo partly specified),12.8%
2,ClC1=C(Cl)C2(Cl)C3C4CC(C5OC45)C3C1(Cl)C2(Cl)Cl (stereo unspecified),-28%
3,CCNC[C@H](O)c1cccc(O)c1,-7.79% [at 12.8 µM]

# Test system: DIV30
# Experiment: as above
# Conditions: P. falciparum in erythrocytes, SYBR Green DNA, 72 h; series mostly up to 28.7 µM; activity, negative = inhibition: at the top concentration
# Method in brief: as §1
row,Compound,"activity, negative = inhibition"
1,C[N+]1([O-])[C@@H]2CC(OC(=O)[C@@H](CO)c3ccccc3)C[C@@H]1[C@H]1O[C@H]12 (stereo partly specified),-0.31%
2,ClC1=C(Cl)C2(Cl)C3C4CC(C5OC45)C3C1(Cl)C2(Cl)Cl (stereo unspecified),1.56%
3,CCNC[C@H](O)c1cccc(O)c1,-1.61% [at 12.8 µM]

# Test system: Dd2
# Experiment: as above
# Conditions: P. falciparum in erythrocytes, SYBR Green DNA, 72 h; series mostly up to 28.7 µM; activity, negative = inhibition: at the top concentration
# Method in brief: as §1
Compound,Potency,"activity, negative = inhibition"
C[N+]1([O-])[C@@H]2CC(OC(=O)[C@@H](CO)c3ccccc3)C[C@@H]1[C@H]1O[C@H]12 (stereo partly specified),inactive,–
ClC1=C(Cl)C2(Cl)C3C4CC(C5OC45)C3C1(Cl)C2(Cl)Cl (stereo unspecified),–,-20%
CCNC[C@H](O)c1cccc(O)c1,–,-1.2% [at 12.8 µM]

# Test system: ECU
# Experiment: as above
# Conditions: P. falciparum in erythrocytes, SYBR Green DNA, 72 h; series mostly up to 28.7 µM; activity, negative = inhibition: at the top concentration
# Method in brief: as §1
Compound,Potency,"activity, negative = inhibition"
C[N+]1([O-])[C@@H]2CC(OC(=O)[C@@H](CO)c3ccccc3)C[C@@H]1[C@H]1O[C@H]12 (stereo partly specified),inactive,–
ClC1=C(Cl)C2(Cl)C3C4CC(C5OC45)C3C1(Cl)C2(Cl)Cl (stereo unspecified),–,-14.4%
CCNC[C@H](O)c1cccc(O)c1,–,2.53% [at 12.8 µM]

# Test system: FAB9
# Experiment: as above
# Conditions: P. falciparum in erythrocytes, SYBR Green DNA, 72 h; series mostly up to 28.7 µM; activity, negative = inhibition: at the top concentration
# Method in brief: as §1
Compound,Potency,"activity, negative = inhibition"
C[N+]1([O-])[C@@H]2CC(OC(=O)[C@@H](CO)c3ccccc3)C[C@@H]1[C@H]1O[C@H]12 (stereo partly specified),inactive,–
ClC1=C(Cl)C2(Cl)C3C4CC(C5OC45)C3C1(Cl)C2(Cl)Cl (stereo unspecified),–,-7.25%
CCNC[C@H](O)c1cccc(O)c1,–,18.4% [at 12.8 µM]

# Test system: GB4
# Experiment: as above
# Conditions: P. falciparum in erythrocytes, SYBR Green DNA, 72 h; series mostly up to 28.7 µM; activity, negative = inhibition: at the top concentration
# Method in brief: as §1
row,Compound,"activity, negative = inhibition"
1,C[N+]1([O-])[C@@H]2CC(OC(=O)[C@@H](CO)c3ccccc3)C[C@@H]1[C@H]1O[C@H]12 (stereo partly specified),0.401%
2,ClC1=C(Cl)C2(Cl)C3C4CC(C5OC45)C3C1(Cl)C2(Cl)Cl (stereo unspecified),-17.9%
3,CCNC[C@H](O)c1cccc(O)c1,-5.62% [at 12.8 µM]

# Test system: HB3
# Experiment: as above
# Conditions: P. falciparum in erythrocytes, SYBR Green DNA, 72 h; series mostly up to 28.7 µM; activity, negative = inhibition: at the top concentration
# Method in brief: as §1
Compound,Potency,"activity, negative = inhibition"
C[N+]1([O-])[C@@H]2CC(OC(=O)[C@@H](CO)c3ccccc3)C[C@@H]1[C@H]1O[C@H]12 (stereo partly specified),inactive,–
ClC1=C(Cl)C2(Cl)C3C4CC(C5OC45)C3C1(Cl)C2(Cl)Cl (stereo unspecified),–,-19.7%
CCNC[C@H](O)c1cccc(O)c1,–,9.82% [at 12.8 µM]
